# Results as given in the supplement of paper PMC6897291.
# Structures can show the parent of a compound that is named as a salt.
# Columns and labels:
# [1] = system: U-2932; test: growth inhibition by drug alone (1 - RLU/untreated control) (fraction); higher = stronger inhibition; settings: 177Lu-lilotomab satetraxetan 0 ug/ml
# In short: (§1)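 With or without 18 h pretreatment by a radiolabelled anti-CD37 antibody conjugate (~600 MBq/mg; 0.5 µg/ml RIVA, 1 µg/ml U-2932), RIVA and U-2932 cells were washed and plated at 3,000 cells/well. Pre-printed compound doses were 10/100 nM for RIVA and 10/1,000 nM for U-2932. Growth inhibition uses RealTime-Glo RLU relative to the untreated no-drug wells. The calculation is 1 − RLU/mean of 48 such wells per plate, with reads daily from day 3 after 1 h at 37°C.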
# [2] = system: RIVA; test: as above; settings: 177Lu-lilotomab satetraxetan 0 ug/ml
# In short: as §1
# [3] = system: U-2932; test: growth inhibition by drug plus 177Lu-lilotomab satetraxetan (1 - RLU/untreated control) (fraction); higher = stronger inhibition; settings: 177Lu-lilotomab satetraxetan 1 ug/ml
# In short: as §1
# [4] = system: RIVA; test: as above; settings: 177Lu-lilotomab satetraxetan 0.5 ug/ml
# In short: as §1
SMILES,"growth inhibition by drug alone ([1]; 10 nM, time (day): 3)","growth inhibition by drug alone ([1]; 10 nM, time (day): 4)","growth inhibition by drug alone ([1]; 10 nM, time (day): 5)","growth inhibition by drug alone ([1]; 10 nM, time (day): 6)","growth inhibition by drug alone ([1]; 1000 nM, time (day): 3)","growth inhibition by drug alone ([1]; 1000 nM, time (day): 4)","growth inhibition by drug alone ([1]; 1000 nM, time (day): 5)","growth inhibition by drug alone ([1]; 1000 nM, time (day): 6)","growth inhibition by drug alone ([2]; 10 nM, time (day): 3)","growth inhibition by drug alone ([2]; 10 nM, time (day): 4)","growth inhibition by drug alone ([2]; 10 nM, time (day): 5)","growth inhibition by drug alone ([2]; 10 nM, time (day): 6)","growth inhibition by drug alone ([2]; 100 nM, time (day): 3)","growth inhibition by drug alone ([2]; 100 nM, time (day): 4)","growth inhibition by drug alone ([2]; 100 nM, time (day): 5)","growth inhibition by drug alone ([2]; 100 nM, time (day): 6)","growth inhibition by drug plus 177Lu-lilotomab satetraxetan ([3]; 10 nM, time (day): 3)","growth inhibition by drug plus 177Lu-lilotomab satetraxetan ([3]; 10 nM, time (day): 4)","growth inhibition by drug plus 177Lu-lilotomab satetraxetan ([3]; 10 nM, time (day): 5)","growth inhibition by drug plus 177Lu-lilotomab satetraxetan ([3]; 10 nM, time (day): 6)","growth inhibition by drug plus 177Lu-lilotomab satetraxetan ([3]; 1000 nM, time (day): 3)","growth inhibition by drug plus 177Lu-lilotomab satetraxetan ([3]; 1000 nM, time (day): 4)","growth inhibition by drug plus 177Lu-lilotomab satetraxetan ([3]; 1000 nM, time (day): 5)","growth inhibition by drug plus 177Lu-lilotomab satetraxetan ([3]; 1000 nM, time (day): 6)","growth inhibition by drug plus 177Lu-lilotomab satetraxetan ([4]; 10 nM, time (day): 3)","growth inhibition by drug plus 177Lu-lilotomab satetraxetan ([4]; 10 nM, time (day): 4)","growth inhibition by drug plus 177Lu-lilotomab satetraxetan ([4]; 10 nM, time (day): 5)","growth inhibition by drug plus 177Lu-lilotomab satetraxetan ([4]; 10 nM, time (day): 6)","growth inhibition by drug plus 177Lu-lilotomab satetraxetan ([4]; 100 nM, time (day): 3)","growth inhibition by drug plus 177Lu-lilotomab satetraxetan ([4]; 100 nM, time (day): 4)","growth inhibition by drug plus 177Lu-lilotomab satetraxetan ([4]; 100 nM, time (day): 5)","growth inhibition by drug plus 177Lu-lilotomab satetraxetan ([4]; 100 nM, time (day): 6)"
CCN1CCN(Cc2ccc(-c3cc4c(N[C@H](C)c5ccccc5)ncnc4[nH]3)cc2)CC1,-0.00148,0.0172,0.023,0.0324,-0.166,-0.174,-0.287,-0.315,-0.0711,-0.0709,-0.153,-0.452,-0.2,-0.171,-0.217,-0.348,-0.00551,0.0118,0.0153,0.0829,-0.206,-0.119,-0.121,-0.0824,0.45,0.538,0.553,0.545,0.314,0.416,0.435,0.409
Nc1cc(C(F)(F)F)c(-c2cc(N3CCOCC3)nc(N3CCOCC3)n2)cn1,-0.0505,-0.0268,-0.042,0.0241,0.632,0.62,0.563,0.519,,,,,,,,,-0.138,-0.0899,-0.0958,-0.0143,0.508,0.421,0.403,0.455,0.268,0.424,0.461,0.48,0.33,0.394,0.402,0.384
O=C(Nc1cccnc1)N1CCC(Cc2cccc(Oc3ccc(C(F)(F)F)cn3)c2)CC1,0.144,0.101,-0.0107,-0.0195,0.779,0.796,0.833,0.872,0.473,0.369,0.37,0.34,-0.00381,0.0224,0.0325,-0.0255,0.152,0.18,0.262,0.319,0.299,0.291,0.395,0.544,0.71,0.692,0.714,0.718,0.554,0.566,0.583,0.595
CCc1c2c(nc3ccc(OC(=O)N4CCC(N5CCCCC5)CC4)cc13)-c1cc3c(c(=O)n1C2)COC(=O)[C@]3(O)CC [Irinotecan HCl Trihydrate (Campto)],-0.0148,-0.0323,-0.109,-0.0905,0.841,0.921,0.96,0.976,,,,,,,,,0.0165,0.04,0.0458,0.118,0.839,0.928,0.965,0.98,0.219,0.422,0.475,0.51,0.485,0.649,0.699,0.741
CNC(=O)c1cc(COc2nnc(Nc3ccc(Cl)cc3)c3ccoc23)ccn1 [Telatinib (BAY 57-9352)],-0.0124,0.00544,-0.0774,-0.272,-0.0825,-0.0325,-0.0739,-0.229,,,,,,,,,-0.0402,-0.000867,0.00308,0.0503,-0.145,-0.0474,-0.0515,0.00564,0.351,0.487,0.503,0.502,0.316,0.416,0.413,0.391
